Nine compounds from PubChem BioAssay (NCI) can be followed below.

Some test systems named below: NCI-H23 lung; NCI-H226 lung; NCI-H322M lung; HOP-62 NSCLC; NCI-H460 lung; NCI-H522 lung; A549/ATCC NSCLC; 786-0 renal; COLO 205 colon; DU-145 prostate; MALME-3M melanoma; MDA-MB-231 breast; RXF 393 renal; SF-268 CNS; SF-295 CNS; SF-539 CNS; UACC-257 melanoma; M14 melanoma; HCT-15 colon; K-562 leukemia.
Common to all, as to test: NCI-60 one-dose screen, 48 h (100 = growth as untreated, 0 = no growth, -100 = all killed)
Common to all, as to settings: 10 µM

Each structure is given as a SMILES string. The panel holds about 83,000 compounds, 20% with a hit somewhere; the sample as a whole holds those more often.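 Percent growth is the endpoint: 0 to 100 indicates growth inhibition (40 means 60% inhibition), 0 means no net growth, and negative values indicate cell death.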 A number with no mark means an inactive call. Active and inactive are the calls of the source. Rule for the calls: active = growth percent below 10; inactive = the rest.

For `CC1CC(=O)OC(C)C1` (stereo not given), the growth in the experiment on NCI-H23 lung is 102%; in the experiment with NCI-H226 lung, 93.1%; with NCI-H322M lung, 103%; with HOP-62 NSCLC, 92.2%; in the experiment on NCI-H460 lung, 104%; in the experiment with NCI-H522 lung, 103%. The growth in the experiment on A549/ATCC NSCLC was 95.8%; in the experiment with 786-0 renal, 101%; in the experiment on COLO 205 colon, 112%; in the experiment with DU-145 prostate it was 111%; in the experiment on MALME-3M melanoma, 98.7%; in the experiment with MDA-MB-231 breast it was 113%. For the same compound, the growth in the experiment on RXF 393 renal was 104%; in the experiment on SF-268 CNS it was 111%; in the experiment on SF-295 CNS it was 94.6%; with SF-539 CNS, 98.5%; in the experiment with UACC-257 melanoma it was 111%; in the experiment on M14 melanoma it was 100%. Further, the growth in the experiment with HCT-15 colon was 104%.
Take `Nc1ccn(C2CC(O)C(CO)O2)c(=O)n1` (stereo not given): the growth in the experiment on NCI-H23 lung was 105%; in the experiment on NCI-H226 lung, 99.1%; with NCI-H322M lung, 223%; in the experiment with HOP-62 NSCLC, 98.8%; with NCI-H460 lung, 102%; with NCI-H522 lung, 109%. For the same compound, the growth in the experiment with A549/ATCC NSCLC is 108%; with 786-0 renal, 100%; with COLO 205 colon, 108%; in the experiment with DU-145 prostate it was 120%; in the experiment on K-562 leukemia, 99.5%; with MDA-MB-231 breast it was 115%. Moreover, the growth was 110% in the experiment on SF-268 CNS; 116% with SF-295 CNS; 98.3% in the experiment on SF-539 CNS; 113% with UACC-257 melanoma; 106% in the experiment on M14 melanoma; 102% in the experiment on HCT-15 colon.
Take `COc1cc(NC(=O)CSc2nc3ccccc3c(=O)n2CCc2ccccc2)cc(OC)c1OC`: the growth in the experiment with NCI-H23 lung was 26.6%; in the experiment with NCI-H226 lung it was -0.963% (active); with NCI-H322M lung it was 27.7%; with HOP-62 NSCLC, 9.57% (active); in the experiment with NCI-H460 lung, -30.2% (active); in the experiment with NCI-H522 lung, -23.9% (active). In addition, the growth in the experiment on A549/ATCC NSCLC is 24.9%; in the experiment on 786-0 renal, -80.1% (active); in the experiment on COLO 205 colon, 29.9%; in the experiment with DU-145 prostate it was 45.9%; in the experiment with MDA-MB-231 breast it was -17% (active); in the experiment with SF-268 CNS, 13.9%. The growth in the experiment with SF-295 CNS was 51.6%; in the experiment with SF-539 CNS, -50% (active); with UACC-257 melanoma, 39.2%; in the experiment on M14 melanoma it was 41.9%; in the experiment with HCT-15 colon, 89%.
In the case of `COc1cc(-c2cc(/C=C3\C(=O)Nc4ccc(Cl)cc43)[nH]n2)cc(OC)c1OC`, the growth in the experiment on NCI-H23 lung is 38.3%; with NCI-H226 lung it was 58.2%; with NCI-H322M lung, 51.5%; in the experiment on HOP-62 NSCLC it was 44.6%; in the experiment with NCI-H460 lung, 38%; in the experiment with NCI-H522 lung, 20.2%. Further, the growth in the experiment with A549/ATCC NSCLC was 40.4%; with 786-0 renal, 61.6%; with COLO 205 colon, 11.4%; in the experiment on K-562 leukemia it was 8.43% (active); in the experiment with MDA-MB-231 breast, 52.4%; with RXF 393 renal, 69.2%. Besides, the growth with SF-268 CNS was 38.2%; with SF-295 CNS it was 46.9%; in the experiment on SF-539 CNS, 45.1%; with UACC-257 melanoma, 18.7%; with M14 melanoma, 5.02% (active); in the experiment on HCT-15 colon, 7.21% (active).
In the case of `N#CCCN1C/C(=C/c2ccc(Cl)cc2)C(=O)/C(=C/c2ccc(Cl)cc2)C1`, the growth was -29.9% (active) with NCI-H23 lung; -56.8% (active) in the experiment with NCI-H226 lung; -22.1% (active) in the experiment with NCI-H322M lung; -58% (active) in the experiment on HOP-62 NSCLC; -49.9% (active) in the experiment on NCI-H460 lung; -82.2% (active) in the experiment on NCI-H522 lung. The growth in the experiment on A549/ATCC NSCLC is -35.9% (active); in the experiment with 786-0 renal, -70.5% (active); in the experiment with DU-145 prostate, -30.7% (active); in the experiment on K-562 leukemia, 3.1% (active); with MALME-3M melanoma it was -52.8% (active); in the experiment on MDA-MB-231 breast, -18.5% (active). For the same compound, the growth in the experiment with RXF 393 renal was -94.3% (active); in the experiment on SF-268 CNS, -38.6% (active); in the experiment on SF-295 CNS, -22.3% (active); with SF-539 CNS, -50% (active); in the experiment on UACC-257 melanoma, -53.4% (active); in the experiment with HCT-15 colon it was 2.04% (active).
In the case of `COC(=O)C1=NNC(=S)N(c2cc(C)[nH]n2)C(=O)C1`, the growth in the experiment with NCI-H23 lung was 99.1%; in the experiment with NCI-H226 lung, 99.7%; in the experiment with NCI-H322M lung, 94.5%; with HOP-62 NSCLC, 115%; in the experiment on NCI-H460 lung, 111%; in the experiment with NCI-H522 lung, 103%. Also, the growth with A549/ATCC NSCLC is 106%; in the experiment with 786-0 renal it was 96.9%; in the experiment with DU-145 prostate, 107%; with K-562 leukemia it was 93.7%; with MALME-3M melanoma it was 93.2%; in the experiment with MDA-MB-231 breast it was 110%. For the same compound, the growth in the experiment on RXF 393 renal was 111%; with SF-268 CNS, 102%; in the experiment with SF-295 CNS, 96.3%; with SF-539 CNS it was 102%; in the experiment on UACC-257 melanoma it was 100%; in the experiment on M14 melanoma it was 102%. Moreover, the growth in the experiment on HCT-15 colon is 102%.
Consider `c1ccc(CO[C@H]2CO[C@H]3[C@@H]2OC[C@H]3OCc2ccccc2)cc1`, for which the growth is 107% with NCI-H23 lung; 101% with NCI-H226 lung; 101% in the experiment with NCI-H322M lung; 97.7% in the experiment with HOP-62 NSCLC; 110% with NCI-H460 lung; 100% with NCI-H522 lung. In addition, the growth with A549/ATCC NSCLC was 111%; in the experiment on 786-0 renal it was 104%; in the experiment on DU-145 prostate, 119%; in the experiment on K-562 leukemia it was 106%; in the experiment on MALME-3M melanoma, 144%; with MDA-MB-231 breast, 112%. The growth is 119% in the experiment with RXF 393 renal; 102% in the experiment with SF-268 CNS; 95.3% in the experiment on SF-295 CNS; 110% in the experiment on SF-539 CNS; 108% with UACC-257 melanoma; 104% with M14 melanoma. For the same compound, the growth in the experiment with HCT-15 colon was 99.1%.
`COc1cc2c(cc1OCCCCCCN1CCN(CC(=O)Nc3ccc(Cl)cc3C(=O)c3ccccc3Cl)CC1)N=CC1CCCN1C2=O` (stereo not given): the growth was -56.1% (active) with NCI-H23 lung; -82% (active) in the experiment on NCI-H226 lung; -97.8% (active) with NCI-H322M lung; -77.9% (active) with HOP-62 NSCLC; -30.5% (active) in the experiment with NCI-H460 lung; -69% (active) in the experiment with NCI-H522 lung. The growth is -93% (active) with A549/ATCC NSCLC; -85.4% (active) in the experiment on 786-0 renal; -62.3% (active) with K-562 leukemia; -92.3% (active) with MALME-3M melanoma; -100% (active) in the experiment on MDA-MB-231 breast; -61% (active) in the experiment with SF-268 CNS. The growth is -94.9% (active) in the experiment with SF-295 CNS, -95.2% (active) in the experiment on SF-539 CNS, -67.4% (active) in the experiment with M14 melanoma and -100% (active) in the experiment with HCT-15 colon.
`Nc1ncn([C@@H]2O[C@H](CO)[C@@H](O)[C@H]2O)c(=O)n1`: the growth in the experiment on NCI-H23 lung is 37.2%; with NCI-H226 lung, 45.9%; in the experiment with NCI-H322M lung, 15.9%; with HOP-62 NSCLC, 2.42% (active); in the experiment with NCI-H460 lung, -1.73% (active); in the experiment with NCI-H522 lung it was 4.49% (active). In addition, the growth in the experiment with A549/ATCC NSCLC was 16.5%; in the experiment with 786-0 renal, 23.8%; in the experiment on DU-145 prostate it was 11.5%; in the experiment on MDA-MB-231 breast, -3.92% (active); in the experiment with SF-268 CNS it was 33.8%; in the experiment with SF-295 CNS, 28.4%. In addition, the growth was 3.27% (active) in the experiment with SF-539 CNS, 48% with UACC-257 melanoma, 19.7% in the experiment on M14 melanoma and 22.9% in the experiment with HCT-15 colon.
